Test results reported in PubChem BioAssay (NCI).
This is part of a sample that, as a whole, favours compounds with a hit. Of some 83,000 tested, about 20% had one in any assay.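 Results are percent growth after 48 hours of single-concentration exposure. 100 means growth as in untreated cells, lower positive values show inhibition; negative values down to -100 show cell death.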 A number with no mark means an inactive call. The source made the active and inactive calls. The calls were made as follows: active = growth percent below 10; inactive = the rest.

Assays:
Test in all cases: NCI-60 one-dose screen, 48 h (100 = growth as untreated, 0 = no growth, -100 = all killed)
Settings in all cases: 10 µM unless noted
SK-MEL-2 melanoma = test system: SK-MEL-2 melanoma
EKVX NSCLC = test system: EKVX NSCLC
SN12C renal = test system: SN12C renal
UO-31 renal = test system: UO-31 renal
TK-10 renal = test system: TK-10 renal
ACHN renal = test system: ACHN renal
A498 renal = test system: A498 renal
CCRF-CEM leukemia = test system: CCRF-CEM leukemia
MOLT-4 leukemia = test system: MOLT-4 leukemia
SR leukemia = test system: SR leukemia
RPMI-8226 leukemia = test system: RPMI-8226 leukemia
OVCAR-8 ovarian = test system: OVCAR-8 ovarian
OVCAR-5 ovarian = test system: OVCAR-5 ovarian
OVCAR-4 ovarian = test system: OVCAR-4 ovarian
SK-OV-3 ovarian = test system: SK-OV-3 ovarian
IGROV1 ovarian = test system: IGROV1 ovarian
OVCAR-3 ovarian = test system: OVCAR-3 ovarian
HS 578T breast = test system: HS 578T breast
NCI/ADR-RES ovarian = test system: NCI/ADR-RES ovarian
T-47D breast = test system: T-47D breast

| SMILES | growth (SK-MEL-2 melanoma) | growth (EKVX NSCLC) | growth (SN12C renal) | growth (UO-31 renal) | growth (TK-10 renal) | growth (ACHN renal) | growth (A498 renal) | growth (CCRF-CEM leukemia) | growth (MOLT-4 leukemia) | growth (SR leukemia) | growth (RPMI-8226 leukemia) | growth (OVCAR-8 ovarian) | growth (OVCAR-5 ovarian) | growth (OVCAR-4 ovarian) | growth (SK-OV-3 ovarian) [%] | growth (IGROV1 ovarian) | growth (OVCAR-3 ovarian) | growth (HS 578T breast) [%] | growth (NCI/ADR-RES ovarian) | growth (T-47D breast) |
| --- | --- | --- | --- | --- | --- | --- | --- | --- | --- | --- | --- | --- | --- | --- | --- | --- | --- | --- | --- | --- |
| O=Cc1[nH]c(Sc2ccccc2)c2ccccc12 | 81.6% | 76.1% | 77.7% | 48.6% | 80.3% | 96.6% | 95.3% | 12.1% | 17% | 59.3% | 7.59% (active) | 68.6% | 87.4% | 58.3% | 83.5 | 88.2% | 50.4% | 64.9 | 69.7% |  |
| COC(=O)c1oc2c(C(=O)/C=C/c3ccc(OC)cc3)c(OCCCN3CCCCC3)ccc2c1C | 53.5% | 28% | 22.5% | 12.2% | 35.2% | 28% | 83.6% | -46.2% (active) | -31.4% (active) | -31% (active) | -65.7% (active) | -22.7% (active) | 23.3% | 14.1% | 28.5 | 9.13% (active) | 26.5% | 12.6 | 0.873% (active) |  |
| COc1cc(C(=O)N2CCN(c3ccccc3OC)CC2)c(NC(=O)c2cnccn2)cc1OCc1ccccc1 | 85.7% | 57.2% | 88.6% | 39% | 102% | 92.5% | 84.9% | -44% (active) | 52.4% | 60.7% | 65.9% | 91.1% | 90.8% | 79% | 90.2 | 63.9% | 92.7% | 103 | 78.9% |  |
| C=C1C(=O)O[C@H]2[C@H]1CC/C(COC(=O)c1cccnc1N)=C\CC[C@@]1(C)O[C@@H]21 | 39.1% | 34.1% | 10.4% | 13.3% | -6.51% (active) | -3.75% (active) | 33.8% | -3.91% (active) | 8.57% (active) | 2.93% (active) | -19.2% (active) | 14.9% | 36.1% | 54.7% | 71.3 | 13.8% | -4.59% (active) | 28.9 | 31.9% |  |
| COc1cccc(NC(=O)Nc2ccc(Nc3ncnc4[nH]c(C)c(C)c34)cc2)c1 | 104% | 96.5% | 95% | 85.2% | 112% | 102% | 107% | 86.1% | 78.8% | 91.1% | 90.8% | 91.7% | 114% | 109% | 102 | 115% | 113% | 83.9 | 107% |  |
| COc1cc2cc(c1Cl)N(C)C(=O)C[C@H](OC(=O)[C@H](C)N(C)C(=O)CCS)C[C@]1(C)O[C@H]1[C@H](C)[C@@H]1C[C@@](O)(NC(=O)O1)[C@H](OC)/C=C/C=C(\C)C2 | 20% | 38.8% | 28.2% | 47.4% | 62.4% | 25.4% | -21.9% (active) | 16.2% | 13.1% | 12.2% | 24.4% | 13.7% | 44% | 28.8% | 18.7 | 18.5% | -4.97% (active) | 20.9 | 10.5% | 61.2% |
| CC(C)C1=C[C@@]23CC[C@H]4[C@](C)(COCCC#N)CCC[C@]4(C)[C@H]2C[C@@H]1[C@@H]1[C@H]3[C@@H](OCCC#N)CC[C@@H]1OCCC#N | 24.5% | 17.6% | 32.9% | 24.8% | 37.7% | 25% | 67.7% | 34.3% | 5.36% (active) | 15% | 18.7% | 34.4% | 65.9% | 27.1% | 64.3 | 23.5% | 37.1% | 64.5 | 27.8% | 10.5% |
| CCOC(=O)c1c(C(F)(F)F)n([O-])c2ccc(Cl)cc2[n+]1=O | -57.2% (active) | -8.8% (active) | -21.4% (active) | -44.3% (active) | -92.7% (active) | -97.8% (active) | -76.4% (active) | -45.7% (active) | -48.5% (active) | -33.6% (active) | -69.8% (active) | -42.6% (active) | -27.8% (active) | -35.3% (active) | 66.6 | -30.3% (active) | -70.5% (active) | 13.8 | 8.49% (active) | -53% (active) |
| CCOC(=O)c1c(C)nc2c(c1N)CC(=O)N2CCc1ccccc1 | 39.2% | 55.9% | 24.3% | 36.6% | -3.79% (active) | 34.2% | 11.9% | 9.62% (active) | 18.6% | 3.16% (active) | -6.34% (active) | 24.3% | 53.3% | 62.8% | 45.6 | 28.7% | 35.4% | 41.1 | 30.1% | 53.9% |
| COc1cc(NCC(=O)Nc2cc(Nc3cccc(C(F)(F)F)c3)ncn2)c(Cl)c(OC)c1Cl | 89.5% | 90.6% | 101% | 64.2% | 101% | 95.7% | 71.5% | 72.5% | 76.2% | 72.2% | 83.5% | 94.1% | 98.2% | 99.2% | 93.6 | 95.3% | 95.5% | 82.2 | 96.3% | 81.2% |
| Nc1c(C(=O)Nc2ccccc2Cl)sc2nc3c(cc12)CN(Cc1ccccc1)CC3 | 95.6% | 93% | 101% | 99.7% | 98.5% | 104% | 85.4% | 91.7% | 89.6% | 87.1% | 103% | 118% | 95.5% | 113% | 91.2 | 87.5% | 85.1% | 108 | 99.8% | 87.8% |
| CCCn1cc(/C=N\N=C2\C(=O)Nc3ccc(C)cc32)c2ccccc21 | 35.1% | 50.5% | 49.9% | 60% | 107% | 55.7% | 57.2% | -0.646% (active) | -9.9% (active) | 11.6% | -24.9% (active) | 47.5% | 84.6% | 41.8% | 88.4 | 39.4% | 2.1% (active) | 74 | 76.3% | 39.6% |
| CCCCn1c(=O)c(/C=C/C(=O)/C=C/c2ccc(OC)cc2)cc2cc(Cl)ccc21 | 84% | 91% | 75.9% | 62.8% | 112% | 103% | 91.6% | 29.2% | 44.4% | 3.16% (active) | -18.7% (active) | 5.24% (active) | 94.9% | 42.9% | 108 | 59.1% | 19.5% | 90.9 | 42.5% | 69.6% |
| OCCNc1nc(NCCO)nc(Nc2ccc(C3=NN(c4cc(Cl)cc(Cl)c4)C(c4ccccc4)C3)cc2)n1 (stereo not given) | 40.4% | 59.4% | 55% | 56.9% | 74.1% | 42.2% | 85.1% | 24.3% | 20.5% | 5.4% (active) | 30.9% | 48.9% | 85.8% | 57.7% | 94.5 | 57.5% | 26.2% | 62.9 | 57.2% | 63.6% |
| CC(=O)c1c(OCC#N)ccc2c(C)cc(=O)oc12 | 95.6% | 105% | 102% | 114% | 118% | 99.8% | 101% | 105% | 101% | 87.1% | 80% | 124% | 114% | 107% | 110 | 116% | 120% | 106 | 118% | 97.9% |
| Nc1ccc(C(=O)Nc2cccc(C(=O)Nc3ccc4c(O)c(N=Nc5ccc(N=Nc6ccc(S(=O)(=O)O)cc6)cc5)c(S(=O)(=O)O)cc4c3)c2)cc1 | 97.5% | 105% | 101% | 88.4% | 97.1% | 106% | 107% | 98.5% | 92.1% | 92.2% | 103% | 110% | 106% | 101% | 101 | 102% | 107% | 106 | 99.2% | 108% |
